Records with an inconclusive call do not appear. Activity calls are given as the source filed them. Rule for the calls: active = hit-call score of the fitted dose curve at least 0.9, where 1 is the maximum; inconclusive = response in the unintended direction; inactive = score below 0.9.
Target: human Peroxisome Proliferator-activated Receptor alpha (PPARa), PPARA (gene 5465) (UniProt Q07869)
Assay: ERF_US_NR_hPPARA: Eurofins (ERF) Nuclear Receptor (NR) Cell Based Protein-Protein Interaction LeadHunter Assay for human Peroxisome Proliferator-activated Receptor alpha (PPARa) Agonism
Protocol: ERF_US_NR_hPPARA is a cell-based, single-readout assay that uses extracted gene-proteins […]. Measurements were taken 5 hours after chemical dosing in a 384-well plate. See PPARalpha Human NHR Cell Based Agonist Protein-Protein Interaction Assay, DiscoverX.ERF_US_NR_hPPARA is an assay component calculated from theERF_US_NR_hPPARA assay. It is designed to measure radioligand binding using a type of binding reporter as detected by scintillation counting with radiometry technology.Data from the assay component ERF_US_NR_hPPARA was analyzed at the assay endpoint, ERF_US_NR_hPPARA, in the positive analysis fitting direction relative to DMSO as the negative control and baseline of activity. Using a type of binding reporter, gain-of-signal activity can be used to understand changes in binding as they relate to gene PPARA. To generalize the intended target to other relatable targets, this assay endpoint is annotated to the nuclear receptor intended target family, where the subfamily is non-steroidal.
Cells were seeded in a total volume of 20 uL into white walled, 384-well microplates and incubated at 37C overnight prior to testing.Briefly, intermediate dilution of sample stocks was performed to generate 5X sample in assay buffer. 5 uL of 5X sample was added to cells and incubated at 37C for 300 minutes. Final assay vehicle concentration was 1%. The results are expressed as a percent efficacy of the control ligand.

Chain of human Peroxisome Proliferator-activated Receptor alpha (PPARa), PPARA (gene 5465) (Q07869 whole entry, looked up): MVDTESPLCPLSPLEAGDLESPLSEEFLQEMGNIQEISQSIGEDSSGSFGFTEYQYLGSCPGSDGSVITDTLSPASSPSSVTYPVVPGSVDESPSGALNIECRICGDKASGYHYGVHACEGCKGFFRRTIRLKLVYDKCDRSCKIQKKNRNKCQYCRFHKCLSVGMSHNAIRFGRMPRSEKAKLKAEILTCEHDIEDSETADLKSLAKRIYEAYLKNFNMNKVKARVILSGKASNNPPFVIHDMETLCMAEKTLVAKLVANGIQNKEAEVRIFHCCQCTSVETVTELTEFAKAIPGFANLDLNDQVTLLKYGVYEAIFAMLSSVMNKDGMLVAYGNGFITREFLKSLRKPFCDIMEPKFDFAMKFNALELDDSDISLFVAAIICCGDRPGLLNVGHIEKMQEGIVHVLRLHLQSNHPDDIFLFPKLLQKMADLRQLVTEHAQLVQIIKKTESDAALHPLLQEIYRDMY

SMILES | outcome | AC50
CN(CCOc1ccc(CC2SC(=O)NC2=O)cc1)c1ccccn1 (centres undefined) | inactive | –
CC(C)(Oc1ccc(C(=O)c2ccc(Cl)cc2)cc1)C(=O)O | – | 50 µM (active)
O=C(O)C(F)(F)OC(F)(F)C(F)(F)OC(F)(F)F | inactive | –
O=C(O)C(F)(F)C(F)(F)C(F)(F)C(F)(F)C(F)(F)C(F)(F)C(F)(F)C(F)(F)Cl | inactive | –
O=S(=O)(O)C(F)(F)C(F)(F)C(F)(F)C(F)(F)C(F)(F)C(F)(F)C(F)(F)C(F)(F)F | inactive | –
O=C(O)C(F)(F)C(F)(F)C(F)(F)C(F)(F)C(F)(F)C(F)(F)C(F)(F)F | inactive | –
O=S(=O)(O)C(F)(F)C(F)(F)C(F)(F)C(F)(F)C(F)(F)C(F)(F)F | inactive | –
O=C(CC(=O)C(F)(F)C(F)(F)C(F)(F)F)c1cccs1 | – | 12.6 µM (active)
O=C(O)C(F)(F)C(F)(F)C(F)(F)C(F)(F)C(F)(F)C(F)(F)C(F)F | inactive | –

— PubChem BioAssay AID2284384 (EPA ToxCast)
